Bioassay records from PubChem BioAssay.
The list is not random: actives were taken first. Their share in the collection is about 2.4%.
TMEM16A inh: blocks the mouse calcium-activated chloride channel TMEM16A | AID 588511 | 310,000 tested, 1.2% active | HEK293 TMEM16A/YFP iodide influx fluorescence, ionomycin | normalized B-score (activity score, 25-100; higher = stronger inhibition) at 10 µM;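 active = ratio plate-corrected score three or more library SD toward inhibition, starting fluorescence score within five deviations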;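 note: score derived from kinetic fluorescence span divided by baseline fluorescence per well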
TMEM16A act: activates or potentiates the mouse TMEM16A chloride channel; B-score at 10 µM; HEK293 TMEM16A/YFP-H148Q/I152L, iodide quench fluorescence; stronger effect = lower value; Q8BHY3; 340,000 tested, 0.3% active;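 active = fluorescence-ratio B-score plate-corrected deviation score at least 3 library SD below zero, with starting fluorescence score within 5 deviations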;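 note: channel opened by trigger with iodide after compound preincubation; score built on the fluorescence ratio of max minus min over baseline; more negative score means more quench and so TMEM16A activation or potentiation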
HTR2A ag: mouse HTR2A agonism via beta-arrestin recruitment | P35363 | CHO-K1 mHTR2A beta-arrestin complementation, luminescence; percent of 30 µM serotonin response | activation, % at 7.6 µM | 360,000 tested, 0.66% active | AID 624169;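 active = activation above a run cutoff, the mean activation of all tested compounds plus 3 SD, cut at about 14% in these data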;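 note: 0% = plate median of compound wells and 100% = 30 µM serotonin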
NOD2 RIPK2 PPI: inhibitors of human NOD2-RIPK2 interaction. O43353. inhibition, % at 4.98 µM. AID 624267. 360,000 tested, 0.38% active. CHO BLA complementation NOD2-RIPK2, CCF4 ratio; in the data active = inhibition above about 21%;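 note: 0% = vehicle only and 100% = reference blocker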
TLR9-MyD88 inh: blocks human TLR9 binding to MyD88; CHO BLA complementation TLR9-MyD88, CCF4 FRET ratio; inhibition, % at 4.98 µM; 340,000 tested, 0.21% active; AID 504734;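 active = inhibition above the mean over all tested compounds plus 3 SD, cut at about 21% in these data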;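 note: 0% = DMSO only wells and 100% = clavulanate BLA inhibitor control wells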
TLR4-MyD88 BLA: TLR4-MyD88 interaction inhibition in cells. O00206+Q99836. HeLa CL3-4 TLR4/MyD88 BLA complementation, FRET ratio. inhibition, % at 8.4 µM. 200,000 tested, 0.18% active. AID 861; in the data active = inhibition above about 25%;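 note: 0% = vehicle and 100% = reference inhibitor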
Target sequence (O00206 whole entry, looked up): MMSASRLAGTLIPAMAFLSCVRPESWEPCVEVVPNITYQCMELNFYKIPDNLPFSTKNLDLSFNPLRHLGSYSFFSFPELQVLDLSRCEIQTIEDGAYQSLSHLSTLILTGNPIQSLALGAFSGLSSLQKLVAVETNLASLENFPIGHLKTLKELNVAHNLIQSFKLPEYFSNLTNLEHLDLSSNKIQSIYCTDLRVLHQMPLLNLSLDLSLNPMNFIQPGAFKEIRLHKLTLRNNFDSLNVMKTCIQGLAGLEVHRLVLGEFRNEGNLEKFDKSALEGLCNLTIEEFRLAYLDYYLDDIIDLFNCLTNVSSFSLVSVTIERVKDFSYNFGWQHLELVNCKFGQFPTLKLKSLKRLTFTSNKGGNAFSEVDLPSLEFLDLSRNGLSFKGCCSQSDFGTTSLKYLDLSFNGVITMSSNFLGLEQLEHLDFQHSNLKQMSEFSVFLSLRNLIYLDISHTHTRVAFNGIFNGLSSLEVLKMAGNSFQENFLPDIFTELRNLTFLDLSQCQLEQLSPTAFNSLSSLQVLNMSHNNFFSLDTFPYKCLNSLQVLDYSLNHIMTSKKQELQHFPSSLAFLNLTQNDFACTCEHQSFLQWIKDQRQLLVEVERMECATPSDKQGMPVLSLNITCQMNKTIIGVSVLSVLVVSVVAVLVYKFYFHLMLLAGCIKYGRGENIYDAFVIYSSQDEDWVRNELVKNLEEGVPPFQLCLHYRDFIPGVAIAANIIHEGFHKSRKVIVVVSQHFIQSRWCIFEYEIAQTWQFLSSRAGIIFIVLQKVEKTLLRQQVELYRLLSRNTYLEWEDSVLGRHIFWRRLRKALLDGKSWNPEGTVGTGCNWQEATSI
Target sequence (Q99836 whole entry, looked up): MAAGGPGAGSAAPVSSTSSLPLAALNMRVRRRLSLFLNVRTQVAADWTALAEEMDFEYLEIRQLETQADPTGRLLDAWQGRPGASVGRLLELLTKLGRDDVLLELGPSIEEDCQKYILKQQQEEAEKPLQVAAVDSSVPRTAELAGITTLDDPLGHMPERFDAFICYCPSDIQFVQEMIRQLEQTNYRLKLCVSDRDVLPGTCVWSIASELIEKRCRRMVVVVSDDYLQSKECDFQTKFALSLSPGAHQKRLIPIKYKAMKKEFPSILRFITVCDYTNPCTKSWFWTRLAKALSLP
TLR4-MyD88 conf: TLR4-MyD88 interaction inhibition confirmed; shares compounds with TLR4-MyD88 BLA; HeLa CL3-4 BLA complementation, CCF4 FRET ratio; inhibition, % at 8.4 µM; 350 tested, 50% active;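 active = mean inhibition across three repeat runs above about 25% carried over from the earlier screen, limit read from the data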;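 note: plate controls were DMSO only for no effect and clavulanic acid blocking BLA at full dose for full effect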
BLA inhibitor ct: inhibits beta-lactamase activity, counter-screen to TLR4-MyD88 binding inhibitors; inhibition, % at 8.4 µM; HeLa BLA reporter, CCF4 FRET ratio; shares compounds with TLR4-MyD88 BLA; 350 tested, 63% active;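 active = mean inhibition over three repeats above about 26% taken from the earlier screen, limit read from the data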;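 note: HeLa cells stably expressing beta-lactamase reporter as counterscreen for TLR4-MyD88 inhibitors; 0% = DMSO and 100% = clavulanic acid full inhibition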
TLR9-MyD88 conf: confirmation of human TLR9-MyD88 binding inhibitors. shares compounds with TLR9-MyD88 inh. CHO TLR9/MyD88 BLA complementation, CCF4 FRET ratio. inhibition, % at 4.98 µM. 680 tested, 51% active;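 active = mean inhibition across three repeats above about 21% taken from the earlier screen, limit read from the data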;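 note: blue over green emission ratio reports constitutive TLR9 MyD88 association via BLA complementation; 0% = DMSO vehicle wells and 100% = clavulanate BLA inhibitor wells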
BLA counter-1: non-selective beta-lactamase inhibitors in TLR9-MyD88 counter-screen; shares compounds with TLR9-MyD88 inh; CHO-BLA cells, CCF4 FRET ratio, BLA reporter; inhibition, % at 4.98 µM; 680 tested, 7% active;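 active = mean inhibition above a 50% cutoff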;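 note: counterscreen of TLR9-MyD88 hits on CMV-driven BLA in CHO-K1 cells; 0% = DMSO alone and 100% = clavulanate blocking BLA; higher means less blue over green ratio so more BLA blockade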
TLR9 CHO cytotox: CHO cell toxicity counter-screen for TLR9-MyD88 inhibitors | shares compounds with TLR9-MyD88 inh | TLR9-MyD88 CHO cells cytotoxicity, luminescence | inhibition, % at 4.98 µM | 680 tested, 39% active; in the data active = inhibition above about 11%
TMEM16A reconf: re-confirmation of mouse TMEM16A chloride channel inhibitors. shares compounds with TMEM16A inh. HEK293 TMEM16A/YFP-H148Q, iodide quench fluorescence; ionomycin added to raise cell calcium. inhibition, % at 10 µM. 2,300 tested, 39% active;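 active = mean duplicate percent inhibition, scaled so buffer wells are 0 and the reference blocker 100, over three buffer SD above buffer mean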
HEK293 Ca mobil: counter-screen for TMEM16A inhibitors: effect on calcium mobilization | shares compounds with TMEM16A inh | TMEM16A/YFP HEK293, Fluo4 calcium mobilization | calcium response (% of ionomycin), % at 10 µM | 2,300 tested, 2% active | AID 652231;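 active = duplicate-averaged calcium signal over 20% of the ionomycin maximum, relative to buffer baseline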;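 note: each well's signal is peak minus trough fluorescence divided by its pre-addition baseline; 0% = buffer wells and 100% = ionomycin wells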
Parental YFP cnt: counter-screen for TMEM16A inhibitors: effect in parental YFP-HEK293 cells | shares compounds with TMEM16A inh | iodide YFP quench, ionomycin | YFP ratio F(max-min)/F0 at 10 µM | 2,300 tested, under 10 active | AID 652233;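 active = yellow fluorescent protein signal ratio exceeding the buffer control mean by over 5 SD of those controls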;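 note: ratio is mean of duplicate wells from kinetic YFP trace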
ClC-1 inh: blocks the rat ClC-1 voltage-dependent chloride channel; ratio percent, % at 10 µM; AID 652236; shares compounds with TMEM16A inh; CHO ClC-1-YFP, iodide influx fluorescence quench; iodide control reads 0, buffer control 100; 2,300 tested, under 10 active;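 active = duplicate-mean ratio percent above the mean of iodide-only control wells, which defines zero, plus 5 of their SD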;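 note: higher percent means stronger block of ClC-1 iodide influx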
NOD2 RIPK2 conf: NOD2-RIPK2 interaction inhibition confirmed. CHO cells, NOD2-RIPK2 BLA complementation, CCF4 FRET. inhibition, % at 4.98 µM. AID 624370. 1,200 tested, 70% active. shares compounds with NOD2 RIPK2 PPI;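 active = mean inhibition across replicates above a set limit taken from the earlier primary screen, cut at about 21% in these data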;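 note: 0% = DMSO-only wells and the high end = clavulanate BLA-blocked wells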
BLA counter-2: NOD2-RIPK2 counterscreen BLA reporter activity; shares compounds with NOD2 RIPK2 PPI; CHO BLA reporter, CCF4 FRET ratio; inhibition, % at 4.98 µM; 1,200 tested, 57% active;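 active = mean inhibition above the low-control mean inhibition plus three low-control SD, cut at about 11% in these data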;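 note: 0% = DMSO only wells and 100% = clavulanate high control wells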
Active calls of the source: *; i = inactive; / = not tested or not shown.

SMILES	TMEM16A inh	TMEM16A act	HTR2A ag	NOD2 RIPK2 PPI	TLR9-MyD88 inh	TLR4-MyD88 BLA	TLR4-MyD88 conf	BLA inhibitor ct	TLR9-MyD88 conf	BLA counter-1	TLR9 CHO cytotox	NOD2 RIPK2 conf	BLA counter-2	others
COc1ccccc1C(=O)NNC(=S)NC(=O)c1cc(OC)c(OC)c(OC)c1	i	i	5.0	-7.8	-0.2	0.9	/	/	/	/	/	/	/
COc1ccc(NC(=S)N2CCN(Cc3ccccc3)CC2)cc1	i	i	-1.6	-65.0	-2.0	-2.3	/	/	/	/	/	/	/
COc1ccc(C2=CC(c3ccc(Cl)cc3)n3cnnc3N2)cc1OC (configuration not stated)	i	i	1.4	47.4*	50.1*	39.0*	26.1*	49.4*	-4.1	0.9	5.9	2.0	-7.8
COc1cc2nc(/C=C/c3ccc(N(C)C)cc3)sc2cc1SC	i	i	3.2	41.0*	31.8*	64.1*	65.0*	95.8*	53.0*	59.4*	1.1	77.7*	82.1*
COCc1cc(CNC(=O)C2CCC(=O)N(Cc3ccccc3F)C2)[nH]n1 (configuration not stated)	i	i	-0.3	0.9	-2.4	/	/	/	/	/	/	/	/
Cc1c(Nc2cc(Cl)c3nonc3c2[N+](=O)[O-])c(=O)n(-c2ccccc2)n1C	/	i	-8.9	84.5*	50.3*	37.9*	28.9*	1.9	47.7*	6.7	97.6*	56.4*	30.7*
Cc1ccc(-n2ncc(Br)c(Br)c2=O)cc1	/	i	-2.0	31.6*	23.9*	27.3*	21.9	7.6	27.0*	17.6	101.1*	45.1*	8.4
COc1ccc(NC(=O)c2sc3nc(-c4cccnc4)ccc3c2N)cc1	i	i	5.7	12.3	34.1*	/	/	/	7.8	5.3	7.8	/	/
O=C1c2cccc(O)c2C(=O)c2c(O)cc(CO)cc21	i	/	/	/	/	/	/	/	/	/	/	/	/
COC(=O)c1cccc(OC(N)=O)c1	i	/	/	/	/	21.7	/	/	/	/	/	/	/
CCc1ccc(/C(C)=N\Nc2ccc([N+](=O)[O-])cc2)cc1	i	i	-6.2	30.1*	31.1*	31.9*	31.6*	54.8*	23.4*	22.1	-3.6	41.2*	46.4*
C/C(=N\NC(=O)COc1ccc([N+](=O)[O-])cc1)c1ccco1	/	i	-2.5	4.1	9.1	/	/	/	/	/	/	/	/
COc1ccc(-c2noc(CCC(=O)N3CCN(c4ccc(C(F)(F)F)cc4)CC3)n2)cc1	/	/	1.9	7.7	-8.5	/	/	/	/	/	/	/	/
O=C(NCc1ccccc1)c1cc(C2CCCCN2S(=O)(=O)Cc2ccccc2)on1 (configuration not stated)	/	/	-5.7	-2.5	/	/	/	/	/	/	/	/	/
C/C(=N\Nc1ccc([N+](=O)[O-])cc1)c1ccco1	i	i	5.2	25.0*	29.7*	29.1*	27.0*	41.9*	14.1	17.1	1.0	36.1*	40.6*
O=C(Cc1ccc(S(=O)(=O)N2CCOCC2)s1)Nc1ccccc1N1CCCC1	i	i	-1.6	-6.5	-2.4	/	/	/	/	/	/	/	/
COc1ccc(C(C)=O)cc1CC(=O)NC1CCCCCC1	i	i	0.6	2.0	-10.7	/	/	/	/	/	/	/	/
O=[N+]([O-])c1ccc2c(c1)C=C1CCCCC1(N1CCCCC1)O2 (configuration not stated)	i	i	1.3	-13.6	24.4*	6.5	/	/	-8.3	-4.9	-1.3	/	/
COCCn1c(C)cc(C(=O)CSc2nc(C)c(C)c(C)n2)c1C	i	i	-0.6	-5.8	0.3	-2.2	/	/	/	/	/	/	/
CCN(CC)c1ccc(-c2nc3cnccn3c2NC2CCCC2)cc1	i	i	2.0	21.9*	36.2*	51.8*	31.1*	60.8*	36.9*	39.6	0.9	55.6*	66.2*
CCNc1ccc2c(Cl)cc(=O)oc2c1	i	i	1.5	29.9*	33.9*	32.4*	20.7	35.7*	/	/	/	44.0*	32.5*
COc1ccc(/C=c2/sc3n(c2=O)C(c2ccccc2OC)C2=C(N=3)c3ccccc3CC2)cc1O (configuration not stated)	i	i	-1.3	35.2*	17.3	27.3*	18.2	44.8*	/	/	/	25.6*	31.4*
Cc1ccc(NC(=O)c2cccc(C(F)(F)F)c2)cc1NC(=O)c1[nH]cnc1C(N)=O	/	i	2.3	-6.1	27.8*	/	/	/	2.3	5.1	-2.7	/	/
O=C1CCCCCC1C1(O)C(=O)Nc2ccccc21 (configuration not stated)	i	i	-0.7	-3.4	31.8*	13.1	/	/	1.3	-0.1	0.7	/	/
CCCCOCCO	/	i	1.7	0.6	5.7	/	/	/	/	/	/	/	/
